From PubChem BioAssay (EPA / NIEHS)
Results filed as inconclusive are left out. Activity calls are given as the source filed them. How the source made its calls, unless noted: active means hit-call score of the fitted dose curve at least 0.9, where 1 is the maximum; inactive means score below 0.9.

What was measured:
[1] = read-out: Interleukin-1 alpha (IL1a), IL1A (gene 3552); test: BSK_LPS_IL1a: BioMAP Diversity Plus: LPS Assay for Interleukin-1 alpha (IL1a) Biomarker Activity (AID 2283080); conditions: primary human HUVEC with PBMC; actives raise or lower the signal
Outline: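 Human umbilical vein endothelial cells co-cultured with peripheral blood mononuclear cells were LPS-stimulated and exposed to test chemicals for 24 h. IL-1 alpha was quantified by ELISA, with bidirectional curve fitting against DMSO as the negative control and baseline.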

[2] = read-out: Monocyte Chemoattractant Protein-1 (MCP1), CCL2 (gene 6347); test: BSK_LPS_MCP1: BioMAP Diversity Plus: LPS Assay for Monocyte Chemoattractant Protein-1 (MCP1) Biomarker Activity (AID 2283081); conditions: primary human HUVEC with PBMC; actives raise or lower the signal
Outline: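 HUVEC plus PBMC co-culture (human primary cells, LPS system) exposed to test chemical for 24 h; MCP-1 measured by ELISA. Bidirectional curve fitting against DMSO baseline; parallel SRB total-protein staining flags overt cytotoxicity.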

[3] = BSK_LPS_PGE2: BioMAP Diversity Plus: LPS Assay for Prostaglandin E2 (PGE2) Biomarker Activity (AID 2283082); conditions: primary human HUVEC with PBMC; actives raise or lower the signal
Outline: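 HUVEC plus human PBMC co-culture stimulated with LPS; secreted PGE2 quantified by ELISA 24 h after chemical dosing. Activity fitted bidirectionally against DMSO baseline; parallel SRB staining (0.1% SRB after 10% TCA fixation, 560 nm) flags overt cytotoxicity.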

[4] = read-out: Macrophage colony-stimulating factor (MCSF), CSF1 (gene 1435); test: BSK_LPS_MCSF: BioMAP Diversity Plus: LPS Assay for Macrophage colony-stimulating factor (MCSF) Biomarker Activity (AID 2283083); conditions: primary human HUVEC with PBMC; actives raise or lower the signal
Outline: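 Human umbilical vein endothelial cells co-cultured with peripheral blood mononuclear cells were exposed to compound for 24 h. M-CSF levels were measured by ELISA, and bidirectional curve fitting used DMSO as the negative control and baseline.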

[5] = read-out: Tissue Factor, F3 (gene 2152); test: BSK_LPS_TissueFactor: BioMAP Diversity Plus: LPS Assay for Tissue Factor Biomarker Activity (AID 2283084); conditions: primary human HUVEC with PBMC; actives raise or lower the signal
Outline: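 Human umbilical vein endothelial cells co-cultured with peripheral blood mononuclear cells were dosed and stimulated with LPS. Cell-surface CD142 was quantified by ELISA at 24 h. Activity was fitted bidirectionally against DMSO baseline.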

[6] = read-out: Tumor necrosis factor (Homo sapiens) (UniProt P01375); test: BSK_LPS_TNFa: BioMAP Diversity Plus: LPS Assay for Tumour Necrosis Factor alpha (TNFa) Biomarker Activity (AID 2283085); conditions: primary human HUVEC with PBMC; actives raise or lower the signal
Outline: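 Human umbilical vein endothelial cells co-cultured with PBMC and stimulated with LPS. TNFa was measured by ELISA 24 h after chemical dosing, fitted bidirectionally relative to DMSO.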

[7] = read-out: CD38, CD38 (gene 952); test: BSK_SAg_CD38: BioMAP Diversity Plus: SAg Assay for CD38 Biomarker Activity (AID 2283087); conditions: primary human HUVEC with PBMC; actives raise or lower the signal
Outline: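 Human HUVEC plus PBMC co-culture stimulated with superantigen; CD38 measured by ELISA 24 h after chemical dosing. Fluorescence read-out, bidirectional fit against DMSO; cytotoxicity tracked in parallel by SRB and Alamar Blue.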

[8] = read-out: CD69, CD69 (gene 969); test: BSK_SAg_CD69: BioMAP Diversity Plus: SAg Assay for CD69 Biomarker Activity (AID 2283089); conditions: primary human HUVEC with PBMC; actives raise or lower the signal
Outline: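 HUVEC co-cultured with PBMC were dosed with chemical, and CD69 was measured by ELISA with fluorescence read-out 24 h later. Bidirectional curve fitting used DMSO as negative control and activity baseline.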

[9] = read-out: Monocyte Chemoattractant Protein-1 (MCP1), CCL2 (gene 6347); test: BSK_SAg_MCP1: BioMAP Diversity Plus: SAg Assay for Monocyte Chemoattractant Protein-1 (MCP1) Biomarker Activity (AID 2283090); conditions: primary human HUVEC with PBMC; actives raise or lower the signal
Outline: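 MCP-1 levels in the endothelial–PBMC SAg co-culture were quantified by ELISA at 24 h post-dosing; both increases and decreases versus DMSO scored. Cytotoxicity monitored by SRB total protein in parallel cultures.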

[10] = read-out: E-selectin (Homo sapiens) (UniProt P16581); test: BSK_SAg_Eselectin: BioMAP Diversity Plus: SAg Assay for Eselectin Biomarker Activity (AID 2283091); conditions: primary human HUVEC with PBMC; actives raise or lower the signal
Outline: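 HUVEC co-cultured with PBMC, compound dosed then read at 24 h; E-selectin measured by ELISA. Activity fitted bidirectionally against DMSO as negative control and baseline.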

[11] = read-out: Monokine induced gamma interferon (MIG), CXCL9 (gene 4283); test: BSK_SAg_MIG: BioMAP Diversity Plus: SAg Assay for Monokine induced gamma interferon (MIG) Biomarker Activity (AID 2283092); conditions: primary human HUVEC with PBMC; actives raise or lower the signal
Outline: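 HUVEC plus human PBMC co-culture, chemicals dosed and MIG (CXCL9) quantified by ELISA at 24 h. Bidirectional curve fitting against DMSO as negative control and baseline, so both gain and loss of signal count as activity.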

[12] = BSK_SAg_PBMCCytotoxicity: PBMC Cytotoxicity Assessment in the BioMAP Diversity Plus: SAg Assay (AID 2283093); conditions: primary human HUVEC with PBMC;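 further: PBMC viability measured as Alamar Blue reduction fluorescence at 546/580 nm; fitted both ways against DMSO so a hit may be loss or gain of signal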
Outline: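 HUVEC/PBMC co-culture; PBMC exposed to chemical 1 h before SEB and TSST-1 activation (20 ng/mL each), incubated 90 h, then Alamar Blue 6 h, fluorescence 546/580 nm. Bidirectional fit versus DMSO baseline.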

[13] = read-out: Interleukin-8 (IL8), CXCL8 (gene 3576); test: BSK_SAg_IL8: BioMAP Diversity Plus: SAg Assay for Interleukin-8 (IL8) Biomarker Activity (AID 2283094); conditions: primary human HUVEC with PBMC; actives raise or lower the signal
Outline: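 Human umbilical vein endothelial cells co-cultured with PBMC, stimulated with superantigen; IL-8 measured by ELISA 24 h after chemical dosing. Bidirectional fitting versus DMSO; SRB staining in parallel cultures tracks cytotoxicity.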

[14] = BSK_SAg_Proliferation: Cell Proliferation Assessment in the BioMAP Diversity Plus: SAg Assay (AID 2283095); conditions: primary human HUVEC with PBMC
Outline: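 Human umbilical vein endothelial cells co-cultured with PBMC; sulforhodamine B total-protein staining (0.1% SRB after 10% TCA fixation, absorbance 560 nm) at 96 h in sub-confluent culture. Fitted bidirectionally against DMSO.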

[15] = BSK_SAg_SRB: Viability Assessment in the BioMAP Diversity Plus: SAg Assay (AID 2283096); conditions: primary human HUVEC with PBMC;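 further: cells read one day after compound addition; hits may be either gain or loss of signal compared with DMSO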
Outline: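 Human umbilical vein endothelial cells co-cultured with PBMC, read 24 h after compound dosing. Total protein measured by sulforhodamine B staining (0.1% SRB after 10% TCA fixation, absorbance 560 nm); bidirectional fit versus DMSO baseline.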

[16] = target: human CYP19A1, CYP19A1 (gene 1588) (UniProt P11511); test: NVS_ADME_hCYP19A1: NovaScreen (NVS) CYP450-related Enzyme Activity (ADME) Assay for human CYP19A1 (AID 2283098; active means hit-call score of the fitted dose curve at least 0.9, where 1 is the maximum)
Chain of human CYP19A1, CYP19A1 (gene 1588) (P11511 whole entry, looked up): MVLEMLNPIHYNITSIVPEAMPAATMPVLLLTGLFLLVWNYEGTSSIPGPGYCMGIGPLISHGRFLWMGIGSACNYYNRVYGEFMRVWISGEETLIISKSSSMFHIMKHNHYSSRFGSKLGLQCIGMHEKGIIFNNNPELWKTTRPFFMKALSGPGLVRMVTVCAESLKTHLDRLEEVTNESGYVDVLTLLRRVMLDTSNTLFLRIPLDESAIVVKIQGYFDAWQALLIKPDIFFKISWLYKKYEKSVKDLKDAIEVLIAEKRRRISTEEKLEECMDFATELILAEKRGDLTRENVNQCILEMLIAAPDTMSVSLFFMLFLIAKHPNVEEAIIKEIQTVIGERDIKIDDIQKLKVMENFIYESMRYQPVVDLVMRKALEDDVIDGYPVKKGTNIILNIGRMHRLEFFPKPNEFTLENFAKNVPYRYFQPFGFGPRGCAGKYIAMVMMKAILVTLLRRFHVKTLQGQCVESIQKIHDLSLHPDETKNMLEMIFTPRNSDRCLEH
Outline: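 Recombinant enzyme in a cell-free format, read 0.5 h after dosing by fluorescence from a fluorogenic substrate. Loss of signal was fitted against acetonitrile as baseline. Primary screen in duplicate at 10 uM, actives then tested in concentration series.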

[17] = read-out: Vascular cell adhesion molecule 1 (VCAM1), VCAM1 (gene 7412); test: BSK_LPS_VCAM1: BioMAP Diversity Plus: LPS Assay for Vascular cell adhesion molecule 1 (VCAM1) Biomarker Activity (AID 2283086); conditions: primary human HUVEC with PBMC; actives raise or lower the signal
Outline: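 Human umbilical vein endothelial cells co-cultured with PBMC and stimulated with LPS; VCAM-1 measured by ELISA 24 h after dosing. Bidirectional curve fitting against DMSO baseline; cytotoxicity tracked in parallel by SRB total-protein staining.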

[18] = read-out: CD40, CD40 (gene 958); test: BSK_SAg_CD40: BioMAP Diversity Plus: SAg Assay for CD40 Biomarker Activity (AID 2283088); conditions: primary human HUVEC with PBMC; actives raise or lower the signal
Outline: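 Human umbilical vein endothelial cells co-cultured with PBMC; CD40 levels measured by ELISA with fluorescence read-out 24 h after chemical dosing. Gain or loss of signal fitted bidirectionally against DMSO baseline.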

Measured: AC50

Chain of Tumor necrosis factor (Homo sapiens) (P01375 whole entry, looked up): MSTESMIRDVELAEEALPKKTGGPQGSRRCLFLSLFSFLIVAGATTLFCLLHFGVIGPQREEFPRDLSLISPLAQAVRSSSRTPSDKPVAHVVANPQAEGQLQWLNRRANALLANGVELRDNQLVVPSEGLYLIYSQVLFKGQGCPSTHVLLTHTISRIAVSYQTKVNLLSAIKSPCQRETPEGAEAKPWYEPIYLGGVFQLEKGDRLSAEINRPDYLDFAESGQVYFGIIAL
Chain of E-selectin (Homo sapiens) (P16581 whole entry, looked up): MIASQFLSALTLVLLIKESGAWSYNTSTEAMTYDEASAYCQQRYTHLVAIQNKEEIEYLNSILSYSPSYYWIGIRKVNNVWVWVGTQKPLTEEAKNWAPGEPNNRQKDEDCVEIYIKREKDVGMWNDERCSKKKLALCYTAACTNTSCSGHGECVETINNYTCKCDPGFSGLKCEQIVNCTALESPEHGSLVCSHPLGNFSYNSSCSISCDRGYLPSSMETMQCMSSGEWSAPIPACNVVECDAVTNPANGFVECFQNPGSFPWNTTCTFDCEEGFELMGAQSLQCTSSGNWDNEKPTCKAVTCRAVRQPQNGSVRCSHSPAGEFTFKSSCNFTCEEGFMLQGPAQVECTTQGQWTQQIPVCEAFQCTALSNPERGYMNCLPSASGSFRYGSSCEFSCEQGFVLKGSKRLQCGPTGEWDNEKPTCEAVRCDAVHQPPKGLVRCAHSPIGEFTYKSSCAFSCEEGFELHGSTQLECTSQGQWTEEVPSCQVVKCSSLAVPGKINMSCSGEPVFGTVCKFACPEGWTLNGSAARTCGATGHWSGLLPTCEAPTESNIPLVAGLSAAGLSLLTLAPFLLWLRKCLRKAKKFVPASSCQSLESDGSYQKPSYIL

CCOP(=O)(OCC)Oc1cc(C)nc(C(C)C)n1
inactive: [1] | [2] | [3] | [4] | [5] | [6] | [7] | [8] | [9] | [10] | [11] | [12] | [13] | [14] | [15] | [16]

COP(=O)(NC(C)=O)SC (configuration not stated)
inactive: [1] | [2] | [3] | [4] | [5] | [6] | [7] | [8] | [9] | [10] | [11] | [12] | [13] | [14] | [15] | [16]

CNC(=O)Oc1cccc2c1OC(C)(C)O2
inactive: [1] | [2] | [3] | [5] | [8] | [9] | [11] | [12] | [13] | [15]
active: [4] 20 µM | [6] 32.9 µM | [17] 20 µM | [7] 35.1 µM | [10] 15 µM | [14] 20 µM

COc1cc(OC)nc(Sc2cccc(Cl)c2C(=O)O)n1
inactive: [1] | [2] | [3] | [4] | [5] | [6] | [17] | [7] | [8] | [9] | [10] | [11] | [12] | [13] | [14] | [15]

CCCSP(=O)(OCC)SCCC
inactive: [1] | [2] | [3] | [4] | [5] | [6] | [17] | [7] | [18] | [8] | [9] | [10] | [11] | [12] | [13] | [14] | [15] | [16]
